HP1b chromo inh – HTS for Inhibitors of HP1-beta Chromodomain Interactions with Methylated Histone Tails. Chromobox protein homolog 1 (Homo sapiens), P83916. AID 540317, 2011. AlphaScreen HP1-beta / biotin-H3K9me3 peptide binding. 390,000 compounds, 0.56% hits. Potency, µM (highest dose often 114 µM), actives largely listed as inhibitors; note: nearly all actives have a fitted effect of over 70% in size
Target sequence (P83916 whole entry, looked up): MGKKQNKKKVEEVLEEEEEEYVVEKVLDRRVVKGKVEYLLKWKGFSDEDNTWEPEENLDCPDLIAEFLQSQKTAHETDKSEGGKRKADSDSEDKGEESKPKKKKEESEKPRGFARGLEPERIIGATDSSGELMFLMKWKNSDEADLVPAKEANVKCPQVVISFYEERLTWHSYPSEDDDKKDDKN
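Compound inhibition of the preformed complex between 50 nM HP1-beta and 50 nM biotinylated H3K9me3 peptide was read by AlphaScreen. Buffer was PBS pH 7.4 with 0.01% Tween-20. Incubations ran 30 min at room temperature, with 10 ug/mL donor/acceptor beads.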
BAZ2B block – qHTS Assay for Inhibitors of BAZ2B | Bromodomain adjacent to zinc finger domain protein 2B (Homo sapiens), Q9UIF8 | AlphaScreen BAZ2B-H3K14Ac peptide displacement | Potency, µM (titrated, usually from 114 µM), most hits filed as inhibitors | 360,000 compounds, 4.4% hits | AID 504333, 2011; note: nearly all actives have a fitted effect of over 60% in size
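BAZ2B 50 nM plus b-H3(5-23)K14Ac 50 nM, PBS pH 7.4/0.01% Tween-20, 30 min RT; compound added (max 110 uM), 30 min RT; streptavidin donor/Ni-chelate acceptor beads 10 ug/mL final, 20 min dark; AlphaScreen read.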
Sfp PPTase inh – qHTS Assay for Inhibitors of Bacillus subtilis Sfp phosphopantetheinyl transferase (PPTase) | Biochemical Sfp PPTase activity, qHTS | Potency, µM, hits mostly inhibitors | 310,000 compounds, 3.5% hits | AID 1490, 2009;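 note: the enzyme is Sfp with the accession as filed and its product quenches rhodamine fluorescence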
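Compounds were incubated with enzyme (final 15 nM) for 15 min at room temperature before substrate addition started the reaction. Fluorescence at 525 nm excitation, 598 nm emission was recorded immediately and after 30 minutes.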
G9a inh – qHTS Assay for Inhibitors of Histone Lysine Methyltransferase G9a | Histone-lysine N-methyltransferase EHMT2 (Homo sapiens), Q96KQ7 | G9a H3K9 monomethylation, AlphaScreen, 2 h | Potency, µM (highest dose often 102 µM), usual class: inhibitors | 350,000 compounds, 8.8% hits | AID 504332, 2011; note: nearly all actives have a fitted effect of over 75% in size
Target sequence (Q96KQ7 913-1193 limits assumed): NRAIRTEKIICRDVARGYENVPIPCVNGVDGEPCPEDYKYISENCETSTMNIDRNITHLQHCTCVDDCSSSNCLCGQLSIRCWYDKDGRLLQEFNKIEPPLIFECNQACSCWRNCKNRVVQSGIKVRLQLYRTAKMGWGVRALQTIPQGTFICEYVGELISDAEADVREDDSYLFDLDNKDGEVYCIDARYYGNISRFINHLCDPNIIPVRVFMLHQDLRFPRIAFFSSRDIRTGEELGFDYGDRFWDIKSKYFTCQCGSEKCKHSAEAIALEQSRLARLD
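Signal arises when biotinylated H3K9 peptide, once monomethylated, bridges streptavidin donor and antibody-captured acceptor beads. Enzyme at 20 nM was preincubated 15 min with test compounds; peptide 500 nM and SAM 20 uM then reacted for 2 h.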
JMJD2A Tudor inh – qHTS Assay for Inhibitors of JMJD2A-Tudor Domain. 390,000 compounds, 4.4% hits. Potency, µM (doses to about 114 µM), most hits filed as inhibitors. Lysine-specific demethylase 4A (Homo sapiens), O75164. AlphaScreen JMJD2A-Tudor / H3K4me3 peptide binding. AID 504339, 2011; note: nearly all actives have a fitted effect of over 50% in size
L3MBTL1 block – qHTS Assay for the Inhibitors of L3MBTL1; Lethal(3)malignant brain tumor-like protein 1 (Homo sapiens), Q9Y468; AlphaScreen L3MBTL1–H3K9me1 peptide binding; Potency, µM (titrated, usually from 57.1 µM), actives largely listed as inhibitors; 230,000 compounds, 0.66% hits; note: nearly all actives have a fitted effect of over 60% in size
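First, the protein-peptide complex forms for 30 min at room temperature (L3MBTL1 50 nM, biotinylated H3K9me1 peptide 75 nM). Next, compounds are pin-transferred and incubated 30 min. Finally, AlphaScreen beads are added and read after 30 min.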
Numbers stand for hits; i = inactive; ? = inconclusive; nt = no result given; [ ] = another dose, or the depositor's remark. Most compounds without a hit are left out; they make up all but 12% or so of the library. Calls come from the whole dose curve; as a rule, active = well fitted curve in the direction sought with a large enough effect; inconclusive = small, poorly fitted or top-dose-only effect, or another doubt; inactive = no such curve, though single readings can be large; an effect the other way counts as inactive or inconclusive.

SMILES	HP1b chromo inh	BAZ2B block	Sfp PPTase inh	G9a inh	JMJD2A Tudor inh	L3MBTL1 block
Cc1ccc(Nc2c(-c3ccccn3)nc3ccc(Br)cn23)cc1	i	i	nt	i	?	nt
COCCN1C(=O)c2oc3ccccc3c(=O)c2C1c1ccc(OC)c(OC)c1 (configuration not stated)	?	i	i	i	56.2µM	i
Cc1cc(F)ccc1S(=O)(=O)NCC(c1ccco1)S(=O)(=O)c1cccs1 (configuration not stated)	i	i	nt	i	i	nt
COC(=O)C(Cc1c[nH]c2ccccc12)NC(=O)C(=O)c1c[nH]c2ccccc12 (configuration not stated)	i	?	i	31.6µM	?	nt
CCc1ccccc1NC(=O)c1cnc(N2CCCCC2)c2ccccc12	i	i	nt	i	i	nt
COc1ccc(/C=C2\C(=O)ON=C2c2ccccc2)cc1OC	i	i	22.4µM	?	i	i
O=C(c1ccc(COc2ccc3ccccc3c2)o1)N1N=C(C(F)F)CC1(O)C(F)F (configuration not stated)	i	i	32µM	i	i	i
Cc1cccc(C)c1NC(=O)CN1CCc2ccccc2C1	i	nt	nt	nt	i	nt
COC(=O)NC(c1cccc(C)c1)[C@@]1(C(=O)OC)CCCC1=O (some centres not stated)	nt	nt	i	nt	nt	nt
O=C(O)c1cccc(NS(=O)(=O)c2ccc(-c3ccc(S(=O)(=O)Nc4cccc(C(=O)O)c4)cc3)cc2)c1	i	i	i	50.1µM	i	i
O=C(CSc1c2c(nc3ccccc13)CCCC2)NCc1ccco1	i	i	i	?	i	nt
O=C(Cc1ccc(NC(=O)N2CCCCc3ccccc32)cc1)NCc1ccccc1	i	i	nt	i	i	nt
CCN(CCC(=O)Nc1cc(OC)cc(OC)c1)Cc1ccccc1	i	i	44.7µM	44.7µM	i	i
CCOC(=O)c1c(NC(=O)CSc2nnc(CNC(=O)c3ccco3)n2C)sc2c1CCC2	i	?	i	50µM	i	i
C=C1CCN(C(CC(C)C)C(=O)NCCCc2ccccc2)S(=O)(=O)c2ccccc21 (configuration not stated)	i	nt	i	nt	i	nt
CC(=O)Nc1c(C)nn(-c2ccccc2)c1N1CCC(C(=O)NCc2ccc(F)cc2)CC1	i	i	nt	i	i	nt
CCOc1ccc(NC(=O)c2oc3ccccc3c2NC(=O)C(C)(C)C)cc1	i	i	nt	i	i	nt
N#C/C(=C\c1ccc(-c2ccc(C(=O)O)cc2)o1)C(=O)Nc1ccccc1C(=O)O	i	?	nt	?	79.4µM	nt
O=C(O)Cn1cc(C(=S)N2CCCCC2)c2ccccc21	i	i	22µM	10µM	?	i
CSc1ccc(CN2CCCN(C)CC2)cc1	?	56µM	i	10µM	13µM	i
CC(=O)c1cccc(NC(=O)c2ccc(-n3c(C)nnc3C)cc2)c1	i	i	nt	i	i	nt
Cc1ccc2oc(=O)c(/C=C(\O)c3cccs3)nc2c1	i	i	i	?	i	i
CC(=O)C1=C(O)C(=O)N(Cc2ccco2)C1c1ccc2c(c1)OCO2 (configuration not stated)	i	i	i	50µM	i	i
CC(C)c1nc2ccc(Br)cn2c1NC1CCCC1	i	?	i	45µM	i	?
CC(C)(C)OC(=O)N1C2C=CC1C1=COCCN1C2=O (configuration not stated)	i	nt	i	nt	i	nt
CCNC(=O)/N=C1/NC(=O)C(C(C)C)O1 (configuration not stated)	i	i	i	?	7.9µM	i
COc1ccc(CNc2ncnc3onc(-c4ccc(F)cc4)c23)cc1	i	i	nt	i	i	nt
COc1ccc(N2C(=O)CC(Sc3ncccc3C(=O)O)C2=O)cc1 (configuration not stated)	i	i	i	?	i	nt
COc1ccc(CNC(=O)Cn2ccc3cc(S(=O)(=O)N4CCCCC4)ccc32)cc1OC	i	i	nt	i	i	nt
C/C=C/C1Oc2ccc(OC)cc2N2C(=O)C(C)C(OCOC)C12 (configuration not stated)	nt	nt	i	nt	nt	nt
